In PubChem BioAssay AID652058 (Broad Institute, 2013):
In all, about 1,200 compounds went through this assay and about 870 (72%) were called active. Inconclusive results (about 3%) are left out.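 The calls were made as follows: active = every test run fits a falling curve whose half-maximal concentration is at most twice the top valid dose; inconclusive = runs disagree, or flat 30 to 70% inhibition, or poor fit; inactive = every run inactive: flat, rising or weaker potency.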 The set was probably picked from earlier hits. Only a sample is shown. Entries with a potency or affinity are not part of this list.

Assay: blockers of HIV-1 ZM109 envelope-driven cell-cell fusion – HeLa effector, CEM target cells, luciferase, cherry-pick, dose response (AID 652058);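 also: 0% = neutral control wells and -100% = maraviroc 300 nM wells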
Settings: HeLa Env/CEM cell fusion, 16-24 h; series mostly up to 35 µM

Activity change, negative = inhibition, inactive:
C[C@H]1NC(=O)[C@@]2(C)[C@H](c3ccccc3)[C@H]3COc4ccccc4[C@@H]3N2C1=O
COc1cc2c(cc1OC)C(=O)N1[C@H]3c4cc(Cl)ccc4OC[C@@H]3[C@H](c3ccccc3)[C@]1(C)C(=O)N2
COc1ccc(OCC(=O)Nc2cc(-c3nn(C)c(=O)c4ccccc34)ccc2OC)cc1
COc1ccc(-c2nn(C)c(=O)c3ccccc23)cc1NC(=O)COc1ccccc1
Cc1ccc(-c2ccc3c(c2)O[C@@H](CN(C)C(=O)C2CCCCC2)[C@H](C)CN([C@H](C)CO)S3(=O)=O)cc1
Cc1ccc(-c2ccc3c(c2)O[C@@H](CN(C)Cc2ccncc2)[C@H](C)CN([C@H](C)CO)S3(=O)=O)cc1
C[C@H](CO)N1C[C@H](C)[C@H](CN(C)Cc2ccccc2F)Oc2cc(C3=CCCC3)ccc2S1(=O)=O
Cc1ccc(-c2ccc3c(c2)O[C@H](CN(C)Cc2ccncc2)[C@@H](C)CN([C@@H](C)CO)S3(=O)=O)cc1
Cc1ccccc1S(=O)(=O)NC(=O)C1(C)CCN1C(=O)CCc1ccc(Cl)cc1Cl (centres undefined)
O=C(c1cccc(S(=O)(=O)N2CCN(c3ccccc3)CC2)c1)N1CCCC(C(F)(F)F)C1 (centres undefined)
N#Cc1ccc(CSc2nnc(COc3ccccc3)n2-c2ccccc2)cc1
COC(=O)[C@@]1(Cc2ccc(F)cc2)[C@H]2c3cc(C(=O)N(C)C)n(CCO)c3C[C@H]2CN1C(=O)c1ccccc1
CC(NC(=O)c1ccccc1NC(=O)CN1CCc2ccccc2C1)c1ccccc1 (centres undefined)
Cc1cccc(N2CCN(C(=O)CCCSc3nc4ccccc4[nH]3)CC2)c1C
Cc1ccc(-n2nnnc2SCn2nnc3ccccc3c2=O)c(C)c1
O=C(NCc1cccnc1)c1c[nH]c2cc3c(cc2c1=O)OCCO3
N#C[C@H]1[C@@H](c2ccccc2/C=C/c2ccccc2)[C@@H](CO)N1S(=O)(=O)c1cccc(F)c1
Cc1ccc(CSCCNC(=O)c2ccc(Cl)c(S(=O)(=O)N3CCOCC3)c2)cc1
Cc1nc2sc(C(c3ccco3)N3CCC(Cc4ccccc4)CC3)c(O)n2n1 (centres undefined)
C[C@H]1CN([C@@H](C)CO)C(=O)Cc2cc(N(C)C)ccc2O[C@H]1CN(C)CC1CC1
COCCCNC(=O)c1sc2ncnc(N3CCc4ccccc4C3)c2c1C
CC(C)(C)OC(=O)N1CCc2onc(-c3ccc(Br)cc3)c2C1=O
COc1ccc(Nc2ncc(C(=O)N3CCN(c4ccc(F)cc4)CC3)c3ccccc23)cc1
c1coc(CNc2c3c(nc4ccccc24)CCC3)c1
Cc1ccc(NS(=O)(=O)c2cc(C(=O)N(C)C3CCN(C)CC3)ccc2Cl)cc1Cl
Cc1cc(Cl)c(S(=O)(=O)N2CCCC2)cc1OCC(=O)NC1CCCCC1
C=CCOc1c(Br)cc(CNc2ccc(NC(=O)C(C)C)c(OC)c2)cc1OC
Cc1noc(C)c1NC(=O)N(C)C[C@H]1OCCCC[C@H](C)Oc2ccc(NC(=O)c3ccccc3)cc2C(=O)N([C@H](C)CO)C[C@@H]1C
O=C(c1ccc(Cl)cc1)N1CCCCC(Sc2nnc(-c3ccc4c(c3)OCO4)o2)C1=O (centres undefined)
COc1cccc(S(=O)(=O)N[C@H]2CC[C@H](CC(=O)NCc3ccncc3)O[C@@H]2CO)c1
O=C(C[C@H]1C[C@H]2c3cc(NC(=O)Cc4ccncc4)ccc3O[C@H]2[C@@H](CO)O1)NCc1ccncc1
Cn1c(-c2ccc(Cl)cc2)ccc(C#N)c1=O
Cc1onc(-c2ccccc2)c1C(=O)OCCOc1cccc(Cl)c1
Cn1cccc1C(=O)OCC(=O)NCCc1ccc(S(N)(=O)=O)cc1
Cn1c(=O)c2c(nc(NCCc3ccccc3)n2Cc2ccccc2)n(C)c1=O
COc1ccc(S(=O)(=O)N2CCCCC2)cc1NC(=O)CCCOc1ccc(C)cc1
CCOC(=O)CN1CCCc2nc(C)c(C)cc21
COCc1[nH]nc2c1C(c1ccc(F)cc1)N(Cc1ccccc1)C2=O (centres undefined)
CC(=O)Nc1ccc(C(=O)OCC(=O)NC(=O)NCc2ccccc2)cc1
CCN(CC)S(=O)(=O)c1cccc(NC(=O)c2ccc(-n3nc(C)cc3C)cc2)c1
CCN(CC)S(=O)(=O)c1ccc(NC(=O)Nc2cccc(C(F)(F)F)c2)cc1
CC(C)(C)c1ccc(-n2ncc3c2CCCC3NC(=O)CN2CCCC2=O)cc1 (centres undefined)
C[C@H](CO)N1C[C@H](C)[C@H](CN(C)S(=O)(=O)c2ccccc2)Oc2cc(Br)ccc2S1(=O)=O
CC(C)(C)c1ccc(OCCC(=O)Nc2cccc(S(=O)(=O)N3CCOCC3)c2)cc1
CCc1nc(N2CCCCC2)c2oc3ccccc3c2n1
CCc1nc(N2CCCCC2C)c2oc3ccccc3c2n1 (centres undefined)
O=C1c2cccc(OCc3ccc(F)cc3)c2CCN1Cc1ccccc1
NC(=S)c1ccc(OCCCc2ccccc2)cc1 111% [at 8 µM]
Nc1nc2c(ncn2[C@@H]2O[C@H](C(=O)NCC(c3ccccc3)c3ccccc3)[C@@H](O)[C@H]2O)c(=O)[nH]1
Nc1ncn([C@H]2C[C@H](O)[C@@H](CO)O2)c(=O)n1
O=S(=O)(NC1CC1)c1ccc(S(=O)(=O)N2CCCc3ccccc32)cc1
O=C(Cn1ncc2c(=O)oc3ccccc3c21)N1CCC(N2CCCCC2)CC1
O=C(NCCc1ccccc1)c1ccc2c(c1)OCCO2
O=C(CCNC(=O)c1ccc(Br)cc1)NNC(=O)COc1ccccc1F
CC(=O)c1c(C)[nH]c(C(=O)OCCCCN2C(=O)c3ccccc3C2=O)c1C
CC(C)C#Cc1ccc2c(c1)O[C@@H](CN(C)C(=O)C1CCCCC1)[C@H](C)CN([C@H](C)CO)S2(=O)=O
COc1ccc(-c2ccc3c(c2)[C@@H]2[C@@H](CCN2C(=O)NC2CCCC2)[C@H](CO)N3C)cc1
N#CCSc1nnc(-c2sc3ccccc3c2Cl)o1
C[C@@H]1CN([C@H](C)CO)S(=O)(=O)c2ccc(-c3ccccc3)cc2O[C@@H]1CN(C)Cc1ccccc1
CCOc1ccc(NC2c3ccccc3C(=O)N2Cc2ccco2)cc1 (centres undefined)
C[C@@H]1CN([C@H](C)CO)C(=O)c2cc(NC(=O)Nc3ccccc3)ccc2O[C@@H]1CN(C)S(=O)(=O)c1ccccc1
Cc1ccc(S(=O)(=O)N(C)C[C@H]2Oc3ccc(NC(=O)Nc4cccc5ccccc45)cc3C(=O)N([C@H](C)CO)C[C@@H]2C)cc1
COc1ccccc1C#Cc1ccc([C@H]2[C@H](C#N)N(C(=O)C3CCCC3)[C@H]2CO)cc1
CCCCS(=O)(=O)N1CCN(C(=O)C(=O)c2cccc(C(F)(F)F)c2)CC1
COc1ccc(C)cc1NC(=O)CCNS(=O)(=O)c1ccc2c(c1)CC(C)N2C(C)=O (centres undefined)
COc1ccc(NC(=O)C(=O)NCC2CCCN2S(=O)(=O)c2cccs2)cc1 (centres undefined)
O=C(Nc1ccc(C(=O)OC2CCCCC2)cc1)c1ccncc1
Cc1cccc(/C=N\Nc2cn[nH]c(=O)c2Cl)c1
COc1ccc(NC(=O)CN2CCC(C(N)=O)(N3CCCCC3)CC2)cc1
COc1ccc(-c2cn(CC[C@H]3CC[C@H](NS(=O)(=O)c4ccccc4C)[C@H](CO)O3)nn2)cc1
O=C(Nc1cccc(F)c1)N[C@H]1CC[C@@H](CCNS(=O)(=O)c2cccc(Cl)c2)O[C@H]1CO
CN(C)Cc1cn(CC[C@@H]2CC[C@H](N)[C@H](CO)O2)nn1
O=C(CCN1CCCCC1)N[C@@H]1CC[C@@H](CCn2cc(-c3ccccc3)nn2)O[C@@H]1CO
O=C(Cc1ccncc1)N[C@H]1CC[C@@H](CCn2cc(-c3ccccc3F)nn2)O[C@@H]1CO
O=C(Nc1cccc(F)c1)N[C@@H]1CC[C@H](CCNS(=O)(=O)c2cccc(Cl)c2)O[C@@H]1CO
COc1ccc(-c2c(C)nn3c(C(F)(F)F)cc(C)nc23)cc1
CCCNC(=O)C[C@@H]1C[C@H]2c3cc(NC(=O)c4cccnc4)ccc3O[C@H]2[C@H](CO)O1
Cc1cccc(C)c1N(CC(O)Cn1c2ccccc2c2ccccc21)S(C)(=O)=O (centres undefined)
CCNC(=O)C[C@@H]1CC[C@@H]2[C@H](COC[C@@H](O)CN2C(=O)c2ccccn2)O1
CS(=O)(=O)N1CCc2cc(-c3csc(NC(=O)Cc4cccs4)n3)ccc21
O=C(Nc1nc(-c2ccc3c(c2)OCO3)cs1)c1ccncc1
CCOC(=O)[C@@H]1[C@H]2COc3cc(OC)ccc3[C@H]2N2C(=O)N(c3cccc(F)c3)C(=O)[C@@]12C
O=C(C[C@@H]1C[C@@H]2c3cc(NC(=O)c4ccc5c(c4)OCO5)ccc3O[C@@H]2[C@@H](CO)O1)NCc1ccc(Oc2ccccc2)cc1
O=C(C[C@@H]1C[C@@H]2c3cc(NS(=O)(=O)c4ccc(F)cc4)ccc3O[C@@H]2[C@H](CO)O1)NCc1ccccc1F
O=C(C[C@@H]1C[C@@H]2c3cc(NC(=O)Nc4ccccc4)ccc3O[C@@H]2[C@@H](CO)O1)NCc1ccccc1
COc1ccccc1CNC(=O)C[C@H]1C[C@@H]2c3cc(NC(=O)c4cccnc4)ccc3O[C@@H]2[C@@H](CO)O1
COC(=O)Cn1cnc2c(Cl)nc(F)nc21
CN(C)C(=O)C[C@@H]1C[C@@H]2c3cc(NS(=O)(=O)c4ccc(F)cc4)ccc3O[C@@H]2[C@@H](CO)O1
O=C(C[C@H]1C[C@@H]2c3cc(NC(=O)C4CCOCC4)ccc3O[C@@H]2[C@H](CO)O1)NCc1ccccc1
O=C(C[C@@H]1C[C@H]2c3cc(NC(=O)C4CCC4)ccc3O[C@H]2[C@H](CO)O1)NCC(F)(F)F
CCCNC(=O)C[C@@H]1C[C@@H]2c3cc(NC(=O)Cc4ccncc4)ccc3O[C@@H]2[C@H](CO)O1
CN(C)C(=O)C[C@@H]1C[C@H]2c3cc(NS(=O)(=O)c4ccc(F)cc4)ccc3O[C@H]2[C@H](CO)O1
O=C(C[C@H]1C[C@H]2c3cc(NC(=O)C4CCC4)ccc3O[C@H]2[C@@H](CO)O1)NCc1ccc2c(c1)OCO2
CCCNC(=O)C[C@@H]1C[C@@H]2c3cc(NC(=O)CN(C)C)ccc3O[C@@H]2[C@H](CO)O1
